Common to all, as to test: NCI-60 one-dose screen, 48 h (100 = growth as untreated, 0 = no growth, -100 = all killed)
Common to all, as to conditions: 10 µM unless noted

Test [1] has as its system DU-145 prostate.
Test [2] deals with K-562 leukemia.
Test [3] has as its system MALME-3M melanoma.
The test system of test [4] is MDA-MB-231 breast.
The test system of test [5] is RXF 393 renal.
The subject of test [6] is SF-268 CNS.
The subject of test [7] is SF-295 CNS.
Test [8] has as its system SF-539 CNS.
Test [9] concerns UACC-257 melanoma.
Test [10] relates to M14 melanoma.
Test [11] deals with HCT-15 colon.
The test system of test [12] is HT29 colon.
The test system of test [13] is SNB-75 CNS.
Test [14] deals with SNB-19 CNS.
The test system of test [15] is U251 CNS.
Test [16] has as its system PC-3 prostate.
Test [17] relates to SK-MEL-5 melanoma.
The test system of test [18] is UACC-62 melanoma.
The subject of test [19] is LOX IMVI melanoma.
For test [20], the system named is SK-MEL-28 melanoma.

Each structure is given as a SMILES string. This is part of a sample that, as a whole, favours compounds with a hit. Of some 83,000 tested, about 20% had one in any assay.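 96-well plates, one dose, 48 hours. Percent growth reported; active if below 10.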 Values without a mark were called inactive. Active and inactive are the calls of the source.

On to `CCOC(=O)C1=C(C)C(Cl)=N/C1=C\c1[nH]c(Cl)c(C)c1C(=O)OCC`, for which the growth is 111% in [1]; 91% in [2]; 107% in [3]; 93% in test [4]; 115% in [5]; 101% in test [6]. Further, the growth was 111% in [7]; 100% in [8]; 91.4% in test [9]; 87.1% in [10]; 99.1% in test [11]; 91.9% in test [12]. Also, the growth in test [13] was 84.5%; in [14] it was 101%; in [15], 94.1%; in test [16], 76.3%; in [17], 96.8%; in [18], 97.4%. Also, in test [19], the growth is 93.9%.
`C=C(C)[C@@H]1CC[C@]2(COC(C)=O)CC[C@]3(C)[C@H](CC[C@@H]4[C@@]5(C)CCCN(C(C)=O)C(C)(C)[C@@H]5CC[C@]43C)[C@@H]12`: the growth in test [1] was 59.9%; in [2], 0.971% (active); in [3], 51%; in [4] it was 45.2%; in test [5] it was 64.1%; in test [6] it was 90.9%. The growth in [7] is 104%; in [8] it was 81%; in [9] it was 60%; in test [10], -65.9% (active); in test [11], 0.472% (active); in [12] it was -7.38% (active). For the same compound, the growth in [13] was 108%; in [14], 84.6%; in [15], 6.47% (active); in [16], 65.6%; in [17] it was 84.6%; in [18], -2.48% (active). Moreover, the growth is -98% (active) in [19] and 96.6% in test [20].
In the case of `C=C(C)[C@@H]1CC[C@]2(C(=O)N3CCN(C)CC3)CC[C@]3(C)[C@H](CC[C@@H]4[C@@]5(C)CC[C@H](OC(=O)c6ccccc6C(=O)O)C(C)(C)[C@@H]5CC[C@]43C)[C@@H]12`, the growth was 104% in test [1]; 102% in test [2]; 97.4% in test [3]; 96.9% in test [4]; 111% in [5]; 92.8% in [6]. Also, the growth was 104% in test [7]; 97.6% in test [8]; 107% in test [9]; 99.3% in test [10]; 103% in test [11]; 109% in [12]. Also, the growth is 85.1% in test [13]; 95.4% in [14]; 105% in test [15]; 91% in test [16]; 99.5% in test [17]; 101% in test [18]. Further, the growth in test [19] was 99.1%.
Regarding `O=C(Nc1ccccc1N1CCCC1=O)c1oc2ccc(F)cc2c1-c1cnn(-c2ccccc2)c1`, the growth in [1] was 68.8% [50 µM]; in [2], 42.9% [50 µM]; in test [3], 28.8% [50 µM]; in test [4], 21.7% [50 µM]; in [5], 25.8% [50 µM]; in [6], 40.1% [50 µM]. For the same compound, the growth in test [7] is 43.5% [50 µM]; in [8], 30.8% [50 µM]; in test [9], 69.9% [50 µM]; in test [10] it was 77.7% [50 µM]; in test [11] it was 44.9% [50 µM]; in [12], 62.2% [50 µM]. The growth was 14.8% [50 µM] in [13]; 54.5% [50 µM] in test [14]; 62.8% [50 µM] in test [15]; 39.7% [50 µM] in [16]; 10.6% [50 µM] in [17]; 46.1% [50 µM] in test [18]. In addition, the growth in [19] was 42.2% [50 µM]; in [20], 72% [50 µM].
Turning to `c1nc2ccc(-c3cc4ccc5[nH]ncc5c4c4c3CCCC4)cc2[nH]1`, the growth was 62.5% in test [1]; 27.8% in test [2]; 28.8% in test [3]; 81.6% in test [4]; 62.6% in test [5]; 71.1% in test [6]. Besides, the growth in test [7] was 67.9%; in [8], 48.7%; in [9], 59.1%; in test [10] it was 7.72% (active); in [11], 94.8%; in test [12], 58%. Further, the growth was 71.2% in [13]; 74.9% in [14]; 77.3% in test [15]; 63.1% in [16]; 67.4% in [17]; 31.9% in test [18]. In addition, the growth in [19] is 53.3%.
Consider `Nc1nc(N)c2c(n1)NC(c1ccc(Cl)cc1)C1CCc3ccccc3C1=N2` (stereo unspecified), for which the growth in test [1] is 64.1%; in [2], 31%; in [3] it was 19.6%; in test [4] it was 76.8%; in test [5], 83.3%; in test [6] it was 72.3%. The growth in test [7] is 20.7%; in test [8], 54.3%; in test [9] it was 58.2%; in test [10] it was 70.4%; in test [11], 45.9%; in [12], 41.9%. Further, the growth in test [13] is 62.1%; in [14] it was 76.1%; in test [15], 51.1%; in test [16], 51.6%; in test [17], 7.87% (active); in test [18] it was 55.2%. Also, the results for the growth in [19] and in [20] were 56.8% and 91.3%, respectively.
Regarding `O=C1Nc2ccccc2/C1=C\c1c[nH]c2ccc(Br)cc12`, the growth was 89.7% in test [1]; 74.2% in [2]; 89.8% in test [3]; 67% in test [4]; 25.4% in [5]; 62.2% in test [6]. In addition, the growth in [7] is 109%; in test [8], 83.1%; in [9] it was 80.1%; in test [10] it was 84.5%; in test [11], 48.7%; in [12], 86.7%. Further, the growth in test [13] is 56.1%; in test [14] it was 88.6%; in test [15] it was 85%; in test [16], 70.8%; in test [17], 35.4%; in [18], 80.1%. Moreover, the growth in test [19] is 50.6%.
Regarding `Cc1n[nH]c2ccc(Br)cc2c1=O`, the growth in test [1] was 104%; in test [2], 91.4%; in test [3], 97.4%; in test [4], 121%; in test [5] it was 103%; in [6], 107%. The growth is 87% in [7]; 98.1% in test [8]; 108% in test [9]; 103% in test [10]; 100% in test [11]; 98.3% in test [12]. For the same compound, the growth was 102% in test [13]; 109% in test [14]; 100% in test [15]; 90.9% in [16]; 97.4% in test [17]; 112% in test [18]. In addition, the values for the growth in test [19] and in test [20] were 101% and 113%, respectively.
